Results from PubChem BioAssay (Tox21).
“And” between values parts separate entries of the source, which are not always exact repeats. Equal values may be shown once. Inconclusive results are not listed. A call without a number means that no potency is given here. Where a structure was tested more than once in an assay, its records may differ in their call. The source made the active and inactive calls. Unless noted, calls follow the shape of the dose curve; as a rule, active = well fitted curve in the direction sought with a large enough effect in the repeat runs; inconclusive = weak or mixed curves; inactive = no such curve, though single readings can be large; an effect the other way counts as inactive or inconclusive.

What was measured:
[1] = qHTS assay to identify aromatase inhibitors - cell viability counter screen (AID 743084);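 also: cells stimulated with testosterone during compound exposure; nearly all actives have a fitted effect of over 55% in size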
[2] = biological target: Aryl hydrocarbon receptor (Homo sapiens) (UniProt P35869); experiment: qHTS assay to identify small molecule that activate the aryl hydrocarbon receptor (AhR) signaling pathway (AID 743085); also: nearly all actives have a fitted effect of over 15% in size; also: potency is read from the fitted curve at half-maximal effect;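 as to activation: HG2L7.5c1 human HepG2 liver cells with stably integrated DRE-driven firefly reporter; series mostly up to about 70 µM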
Aryl hydrocarbon receptor (Homo sapiens), sequence (P35869 whole entry, looked up): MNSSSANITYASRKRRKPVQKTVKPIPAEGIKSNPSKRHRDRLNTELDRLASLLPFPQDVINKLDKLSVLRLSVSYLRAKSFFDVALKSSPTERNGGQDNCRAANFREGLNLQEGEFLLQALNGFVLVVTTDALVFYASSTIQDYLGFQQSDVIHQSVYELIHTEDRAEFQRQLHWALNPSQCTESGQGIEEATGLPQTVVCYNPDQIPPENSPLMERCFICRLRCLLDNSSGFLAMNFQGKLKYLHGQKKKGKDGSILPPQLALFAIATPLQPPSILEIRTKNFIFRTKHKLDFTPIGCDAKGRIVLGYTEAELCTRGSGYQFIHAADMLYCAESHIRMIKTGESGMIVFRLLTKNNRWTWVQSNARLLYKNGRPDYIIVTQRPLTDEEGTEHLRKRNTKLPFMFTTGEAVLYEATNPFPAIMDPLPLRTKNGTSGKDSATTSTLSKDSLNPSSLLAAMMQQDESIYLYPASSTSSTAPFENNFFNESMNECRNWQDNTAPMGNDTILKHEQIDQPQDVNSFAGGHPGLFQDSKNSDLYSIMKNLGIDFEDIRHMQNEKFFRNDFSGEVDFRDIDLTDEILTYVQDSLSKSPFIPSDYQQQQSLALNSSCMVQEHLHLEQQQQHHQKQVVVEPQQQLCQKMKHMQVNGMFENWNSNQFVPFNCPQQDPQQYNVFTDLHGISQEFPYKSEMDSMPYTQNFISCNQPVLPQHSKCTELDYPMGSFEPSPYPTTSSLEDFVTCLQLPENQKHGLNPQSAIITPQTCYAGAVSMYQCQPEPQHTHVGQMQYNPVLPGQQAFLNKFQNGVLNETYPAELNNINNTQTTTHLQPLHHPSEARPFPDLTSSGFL
Procedure, shortened: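 Stably transfected human liver carcinoma cells (HG2L7.5c1; 20 DRE-firefly luciferase) were incubated 5 h, dosed, and kept 24 h at 37C. Agonism was scored from increased luciferase luminescence.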

[3] = qHTS assay to identify small molecule that activate the aryl hydrocarbon receptor (AhR) signaling pathway - cell viability counter screen (AID 743086);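 also: HepG2 liver cells carrying the AhR DRE luciferase reporter; series mostly up to about 70 µM; nearly all actives have a fitted effect of over 45% in size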
Procedure, shortened: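 Cytotoxicity counter screen: CellTiter-Fluor signal (30 min, 37 C) in 4000 HepG2 cells/well carrying the DRE-luciferase reporter, following 24 h compound exposure at 37 C.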

[4] = biological target: Peroxisome proliferator-activated receptor gamma (Homo sapiens) (UniProt P37231); experiment: qHTS assay to identify small molecule agonists of the peroxisome proliferator-activated receptor gamma (PPARg) signaling pathway (AID 743094; active = well fitted activation curve with a large enough effect in the signal ratio in the repeat runs, not every such curve was filed as active; the % refers to the signal ratio)
Peroxisome proliferator-activated receptor gamma (Homo sapiens), sequence (P37231 whole entry, looked up): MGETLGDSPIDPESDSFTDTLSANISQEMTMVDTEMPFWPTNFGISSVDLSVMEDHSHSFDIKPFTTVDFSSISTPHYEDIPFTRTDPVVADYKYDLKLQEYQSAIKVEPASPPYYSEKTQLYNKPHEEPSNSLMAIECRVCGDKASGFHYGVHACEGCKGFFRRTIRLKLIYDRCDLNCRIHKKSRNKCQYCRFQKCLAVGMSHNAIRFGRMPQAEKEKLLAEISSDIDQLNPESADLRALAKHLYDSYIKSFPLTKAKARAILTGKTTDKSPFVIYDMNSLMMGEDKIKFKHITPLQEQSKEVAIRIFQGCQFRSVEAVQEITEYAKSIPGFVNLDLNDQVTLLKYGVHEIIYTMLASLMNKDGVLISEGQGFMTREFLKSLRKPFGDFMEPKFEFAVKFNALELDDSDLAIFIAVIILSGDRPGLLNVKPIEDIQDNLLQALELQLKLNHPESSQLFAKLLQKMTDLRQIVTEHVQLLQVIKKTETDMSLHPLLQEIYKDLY
Procedure, shortened: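 Cell-based bla reporter, HEK293H background, PPARg-driven UAS. Pre-incubation 5 h, 37C, 5% CO2. Compound 17 h, 37C. Substrate 1 h RT; fluorescence.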

[5] = qHTS assay to identify small molecule antagonists of the peroxisome proliferator-activated receptor gamma (PPARg) signaling pathway - cell viability counter screen (AID 743194); conditions: Potency: co-treated with 50 nM rosiglitazone unless noted; also: nearly all actives have a fitted effect of over 55% in size
Procedure, shortened: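 Viability was measured as CellTiter-Glo luminescence in GeneBLAzer PPARg UAS-bla HEK293H cells. These cells had been exposed 17 h at 37 C to compounds together with rosiglitazone at 50 nM final, with the beta-lactamase readout taken in the same wells.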

[6] = qHTS assay for small molecule agonists of the antioxidant response element (ARE) signaling pathway (AID 743202; active = well fitted activation curve with a large enough effect in the signal ratio in the repeat runs, not every such curve was filed as active; the % refers to the signal ratio)
Procedure, shortened: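 Beta-lactamase reporter activity, read as fluorescence intensity, reflects ARE/Nrf2 pathway induction in HepG2 cells after 16 h compound exposure at 37 C; substrate loading was 2 h at room temperature.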

[7] = qHTS assay for small molecule agonists of the antioxidant response element (ARE) signaling pathway - cell viability counter screen (AID 743203; calls by dose curve; also: nearly all actives have a fitted effect of over 55% in size)
Procedure, shortened: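 Measured in the same wells as the beta-lactamase ARE reporter, this read-out is CellTiter-Glo luminescence from HepG2 ARE-bla cells given compounds for 16 hrs.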

[8] = qHTS assay for small molecule activators of the heat shock response signaling pathway - cell viability counter screen (AID 743209); also: nearly all actives have a fitted effect of over 50% in size
Procedure, shortened: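 Same-well multiplex: after 2.5 h room-temperature incubation with LiveBLAzer B/G substrate and fluorescence reading, CellTiter-Glo reagent was added to HSE-bla HeLa cells that had received compound for 5 h at 37 C; luminescence read after 30 min.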

[9] = qHTS assay for small molecule activators of the heat shock response signaling pathway (AID 743210; active = well fitted activation curve with a large enough effect in the signal ratio in the repeat runs, with a control signal flat, not every such curve was filed as active; the % refers to the signal ratio;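 also: HeLa cells with beta-lactamase reporter driven by heat shock elements; series mostly up to about 63 µM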)
Procedure, shortened: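 Fluorescence from a cleaved B/G FRET substrate (2.5 h, room temp) reports HSE-driven beta-lactamase in HeLa cells treated 5 h at 37 C with DMSO-dissolved compounds.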

[10] = qHTS assay to identify small molecule agonists of the peroxisome proliferator-activated receptor delta (PPARd) signaling pathway - cell viability counter screen (AID 743211); also: nearly all actives have a fitted effect of over 55% in size
Procedure, shortened: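 In the same wells used for beta-lactamase reporter measurement, cytotoxicity is scored by CellTiter-Glo. HEK293H PPARd-bla cells receive compound for 17 h at 37C following a 5 h settling period.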

[11] = biological target: Peroxisome proliferator-activated receptor delta (Homo sapiens) (UniProt Q03181); experiment: qHTS assay to identify small molecule agonists of the peroxisome proliferator-activated receptor delta (PPARd) signaling pathway (AID 743212; calls by dose curve;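 also: HEK293H cells with PPARd UAS beta-lactamase reporter GeneBLAzer system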)
Peroxisome proliferator-activated receptor delta (Homo sapiens), sequence (Q03181 whole entry, looked up): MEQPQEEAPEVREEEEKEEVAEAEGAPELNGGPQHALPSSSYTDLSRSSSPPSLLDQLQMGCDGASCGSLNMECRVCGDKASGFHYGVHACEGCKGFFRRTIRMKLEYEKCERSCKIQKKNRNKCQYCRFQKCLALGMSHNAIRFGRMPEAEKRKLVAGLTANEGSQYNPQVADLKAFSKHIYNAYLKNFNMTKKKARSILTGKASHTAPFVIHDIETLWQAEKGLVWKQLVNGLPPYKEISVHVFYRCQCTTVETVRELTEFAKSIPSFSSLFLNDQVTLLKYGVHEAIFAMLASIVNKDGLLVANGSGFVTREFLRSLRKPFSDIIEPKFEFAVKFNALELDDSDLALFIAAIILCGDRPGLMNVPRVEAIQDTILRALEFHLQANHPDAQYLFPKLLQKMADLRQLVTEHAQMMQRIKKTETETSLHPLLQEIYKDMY
Procedure, shortened: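 Steps: seed PPARd-bla HEK293H cells; incubate 5 h, 37 C, 5% CO2; add compounds in DMSO; incubate, 37 C; add LiveBLAzer B/G FRET substrate; hold 2 h at room temperature; measure fluorescence.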

[12] = qHTS assay to identify small molecule antagonists of the peroxisome proliferator-activated receptor delta (PPARd) signaling pathway - cell viability counter screen (AID 743213); also: nearly all actives have a fitted effect of over 50% in size
Procedure, shortened: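 PPARd-bla HEK293H cells were treated with compounds plus agonist L165041 (300 nM final) for 17 h at 37 C. Viability was then read in the same wells by CellTiter-Glo luminescence after 30 min at room temperature.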

[13] = biological target: Peroxisome proliferator-activated receptor delta (Homo sapiens) (UniProt Q03181); experiment: qHTS assay to identify small molecule antagonists of the peroxisome proliferator-activated receptor delta (PPARd) signaling pathway (AID 743215; active = well fitted inhibition curve with a large enough effect in the signal ratio in the repeat runs, not every such curve was filed as active; the % refers to the signal ratio;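 also: cells stimulated with agonist L165041 at 300 nM final during compound exposure; series mostly up to about 62 µM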)
Procedure, shortened: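 Fluorescence from cleaved LiveBLAzer B/G FRET substrate (2 h, room temperature) reports PPARd-driven beta-lactamase in HEK293H UAS-bla cells. Cells had been treated 17 h at 37 C with compound plus 300 nM final L165041.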

[14] = qHTS assay to identify small molecule agonists of the farnesoid-X-receptor (FXR) signaling pathway - cell viability counter screen (AID 743218); also: nearly all actives have a fitted effect of over 45% in size
Procedure, shortened: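 Readout: CellTiter-Glo luminescence, 30 min RT, multiplexed after the FXR-bla FRET reading. HEK 293T FXR-UAS-bla cells received compound 5 h post-plating and were incubated 16 h at 37 C.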

[15] = qHTS assay to identify small molecule antagonists of the farnesoid-X-receptor (FXR) signaling pathway - cell viability counter screen (AID 743221; active = well fitted cell-killing curve with a large enough effect in the repeat runs, not every such curve was filed as active; also: nearly all actives have a fitted effect of over 50% in size)
Procedure, shortened: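 Here viability was scored by luminescence after CellTiter-Glo addition to wells already read for beta-lactamase. Prior treatment: compound plus CDCA (50 uM final), 16 h, 37 C, HEK 293T FXR-bla cells.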

[16] = biological target: Peroxisome proliferator-activated receptor gamma (Homo sapiens) (UniProt P37231); experiment: qHTS assay to identify small molecule antagonists of the peroxisome proliferator-activated receptor gamma (PPARg) signaling pathway (AID 743191; calls by dose curve; also: series mostly up to about 63 µM; nearly all actives have a fitted effect of over 30% in size)
Procedure, shortened: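 Beta-lactamase reporter under UAS control in HEK293H PPARg-bla cells; compound treatment 17 h at 37C. Read-out: fluorescence intensity after 1 h room-temperature incubation with LiveBLAzer B/G FRET substrate.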

[17] = biological target: Bile acid receptor (Homo sapiens) (UniProt Q96RI1); experiment: qHTS assay to identify small molecule antagonists of the farnesoid-X-receptor (FXR) signaling pathway (AID 743217; active = well fitted inhibition curve with a large enough effect in the signal ratio in the repeat runs, not every such curve was filed as active; the % refers to the signal ratio)
Bile acid receptor (Homo sapiens), sequence (Q96RI1 whole entry, looked up): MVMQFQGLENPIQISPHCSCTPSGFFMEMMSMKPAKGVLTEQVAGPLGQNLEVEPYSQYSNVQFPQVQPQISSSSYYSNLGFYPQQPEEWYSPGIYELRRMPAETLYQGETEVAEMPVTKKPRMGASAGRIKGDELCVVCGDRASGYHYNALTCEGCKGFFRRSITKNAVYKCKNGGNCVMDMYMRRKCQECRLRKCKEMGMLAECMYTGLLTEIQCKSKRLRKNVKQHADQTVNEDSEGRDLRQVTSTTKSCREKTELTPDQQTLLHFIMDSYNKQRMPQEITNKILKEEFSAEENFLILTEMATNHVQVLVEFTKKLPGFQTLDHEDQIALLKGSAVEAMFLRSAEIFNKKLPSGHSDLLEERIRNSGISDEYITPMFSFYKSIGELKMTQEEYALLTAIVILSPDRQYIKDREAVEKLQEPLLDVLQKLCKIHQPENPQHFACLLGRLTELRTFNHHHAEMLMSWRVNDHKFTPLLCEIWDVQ
Procedure, shortened: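 FRET fluorescence after 2 h room-temperature LiveBLAzer loading gives the readout. Prior step: FXR-bla HEK 293T cells, seeded and incubated 5 h, received test compounds plus 50 uM final CDCA for 16 h at 37 °C.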

[18] = biological target: Bile acid receptor (Homo sapiens) (UniProt Q96RI1); experiment: qHTS assay to identify small molecule agonists of the farnesoid-X-receptor (FXR) signaling pathway (AID 743220; active = well fitted activation curve with a large enough effect in the signal ratio in the repeat runs, not every such curve was filed as active; the % refers to the signal ratio)
Procedure, shortened: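 FXR-UAS-bla HEK 293T cells carrying a UAS-driven beta-lactamase reporter were plated for 5 h at 37C/5% CO2, then exposed to DMSO-dissolved Tox21 10K compounds for 16 h at 37C. A LiveBLAzer B/G FRET substrate was loaded for 2 h at room temperature before fluorescence reading.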

[19] = biological target: Vitamin D3 receptor (Homo sapiens) (UniProt P11473); experiment: qHTS assay to identify small molecule agonists of the vitamin D receptor (VDR) signaling pathway (AID 743222; calls by dose curve)
Vitamin D3 receptor (Homo sapiens), sequence (P11473 whole entry, looked up): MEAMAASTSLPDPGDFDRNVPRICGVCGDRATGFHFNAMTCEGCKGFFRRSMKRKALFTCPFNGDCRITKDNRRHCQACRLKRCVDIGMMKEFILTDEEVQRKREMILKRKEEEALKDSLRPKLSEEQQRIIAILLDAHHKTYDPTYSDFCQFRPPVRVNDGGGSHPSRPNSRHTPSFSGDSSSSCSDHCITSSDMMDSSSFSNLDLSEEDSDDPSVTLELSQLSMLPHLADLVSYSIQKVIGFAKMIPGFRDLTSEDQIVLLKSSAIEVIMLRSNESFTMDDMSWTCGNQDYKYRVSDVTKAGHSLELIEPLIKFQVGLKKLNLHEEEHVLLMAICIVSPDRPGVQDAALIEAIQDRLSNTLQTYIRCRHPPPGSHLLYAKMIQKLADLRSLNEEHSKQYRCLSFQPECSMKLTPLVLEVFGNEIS
Procedure, shortened: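 Following 4 h attachment at 37C, VDR-bla cells (2,000 per well) received DMSO-dissolved compounds or controls. After 16 h incubation, LiveBLAzer B/G FRET substrate was added and fluorescence read 2 h later at room temperature.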

[20] = biological target: Vitamin D3 receptor (Homo sapiens) (UniProt P11473); experiment: qHTS assay to identify small molecule antagonists of the vitamin D receptor (VDR) signaling pathway (AID 743223; active = well fitted inhibition curve with a large enough effect in the signal ratio in the repeat runs, not every such curve was filed as active; the % refers to the signal ratio)
Procedure, shortened: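 Inhibition of agonist-driven VDR signalling is scored in VDR-bla cells: 3 nM final 1alpha,25-dihydroxyvitamin D3 plus compound, 16 h at 37C, then beta-lactamase detection by FRET substrate fluorescence after 2 h.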

With `COc1ccc(N)cc1` the Potency [1] was “inactive”, the Potency [2] was 60.1 µM (active) and inactive and 30.6 µM (active) and the Potency [3] was “inactive”. The outcome [4] was “inactive”, the Potency [5] was “inactive” and the Potency [6] was “inactive”. For the same compound, the Potency [7] was “inactive”, the Potency [8] was “inactive” and the outcome [9] was “inactive”. For the same compound, the Potency [10] was “inactive”, the outcome [11] was “inactive” and the Potency [12] was “inactive”. The outcome [13] was “inactive”, the Potency [14] was “inactive” and the Potency [15] was “inactive”.

For `O=c1nc(O)n(Cl)c(=O)n1Cl`, the Potency [1] was “inactive”, the Potency [2] was “inactive” and the Potency [3] was “inactive”. For the same compound, the outcome [4] was “inactive”, the Potency [16] was “inactive” and the Potency [5] was “inactive”. The Potency [6] was “inactive”, the Potency [7] was “inactive” and the Potency [8] was “inactive”. The Potency [10] was “inactive”, the Potency [14] was “inactive” and the Potency [15] was “inactive”.

For `O=P1(N(CCCl)CCCl)NCCCO1` (configuration not stated), the Potency [1] was “inactive”, the Potency [2] was “inactive” and the Potency [3] was “inactive”. The outcome [4] was “inactive”, the Potency [16] was “inactive” and the Potency [5] was “inactive”. For the same compound, the Potency [6] was “inactive”, the Potency [7] was “inactive” and the Potency [8] was “inactive”. The Potency [10] was “inactive”, the outcome [11] was “inactive” and the outcome [13] was “inactive”. The Potency [17] was “inactive”, the Potency [14] was “inactive” and the outcome [18] was “inactive”. The Potency [15] was “inactive”, the outcome [19] was “inactive” and the Potency [20] was “inactive”.

In the case of `O=C(O)CC(O)(CC(=O)O)C(=O)O`, the Potency [1] is reported as “inactive”, the Potency [2] is reported as “inactive” and the Potency [3] is reported as “inactive”. The outcome [4] was “inactive”, the Potency [16] was “inactive” and the Potency [5] was “inactive”. For the same compound, the Potency [6] was “inactive”, the Potency [7] was “inactive” and the Potency [8] was “inactive”. The outcome [9] was “inactive”, the Potency [10] was “inactive” and the outcome [11] was “inactive”. For the same compound, the outcome [13] was “inactive”, the Potency [14] was “inactive” and the Potency [15] was “inactive”. For the same compound, the outcome [19] was “inactive” and the Potency [20] was “inactive”.

For `C1CCC(NC2CCCCC2)CC1`, the Potency [1] was “inactive”, the Potency [2] was “inactive” and the Potency [3] was “inactive”. The outcome [4] was “inactive”, the Potency [16] was “inactive” and the Potency [5] was “inactive”. For the same compound, the Potency [6] was “inactive”, the Potency [7] was “inactive” and the Potency [8] was “inactive”. The outcome [9] was “inactive”, the Potency [10] was “inactive” and the outcome [11] was “inactive”. The Potency [12] was “inactive”, the outcome [13] was “inactive” and the Potency [14] was “inactive”. The Potency [15] was “inactive”, the outcome [19] was “inactive” and the Potency [20] was “inactive”.

For `O=[N+]([O-])c1ccccc1O`, the Potency [1] was “inactive”, the Potency [2] was “inactive” and the Potency [3] was “inactive”. For the same compound, the outcome [4] was “inactive”, the Potency [16] was “inactive” and the Potency [5] was “inactive”. For the same compound, the Potency [6] was “inactive”, the Potency [7] was “inactive” and the Potency [8] was “inactive”. For the same compound, the outcome [9] was “inactive”, the Potency [10] was “inactive” and the Potency [12] was “inactive”. The Potency [14] was “inactive” and the Potency [15] was “inactive”.

In the case of `CN(C)[C@@H]1C(=O)C(C(N)=O)=C(O)[C@@]2(O)C(=O)C3=C(O)c4c(O)cccc4[C@@](C)(O)[C@H]3[C@H](O)[C@@H]12`, the Potency [1] is reported as “inactive”, the Potency [2] is reported as “inactive” and the Potency [3] is reported as “inactive”. The outcome [4] was “inactive”, the Potency [16] was “inactive” and the Potency [5] was “inactive”. For the same compound, the Potency [6] was “inactive”, the Potency [7] was “inactive” and the Potency [8] was “inactive”. For the same compound, the Potency [10] was “inactive”, the Potency [12] was “inactive” and the Potency [14] was “inactive”. The Potency [15] was “inactive”.
